Measurements: PubChem BioAssay (EPA / NIEHS)
Calls of active or inactive are those of the source. How the source made its calls: active means hit-call score of the fitted dose curve at least 0.9, where 1 is the maximum; inactive means score below 0.9.

What was measured:
Settings in all cases: actives raise or lower the signal
[1] = CEETOX_H295R_11DCORT: CeeTox H295R High-throughput Steroidogenesis Assay for 11-Deoxycortisol (11DCORT) (AID 2283432);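 on AC50: 11-deoxycortisol secreted into the medium measured by LC-MS/MS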
Method in brief: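 Steroidogenesis in human H295R cells: 48 h chemical exposure after forskolin priming, 11-deoxycortisol measured by LC-MS/MS.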

[2] = CEETOX_H295R_OHPREG: CeeTox H295R High-throughput Steroidogenesis Assay for OH-Pregnenolone (OHPREG) (AID 2283434)
Method in brief: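 H295R cells pre-stimulated 48 h with 10 uM forskolin, then exposed 48 h to chemical in 0.1% DMSO. 17alpha-hydroxypregnenolone in medium quantified by MTBE extraction and HPLC-MS/MS; bidirectional fit versus DMSO, viability checked by MTT.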

[3] = CEETOX_H295R_OHPROG: CeeTox H295R High-throughput Steroidogenesis Assay for OH-Progesterone (OHPROG) (AID 2283435);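 on AC50: human adrenal H295R cells primed 48 h with 10 µM forskolin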
Method in brief: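 H295R adrenal cells prestimulated 48 h with 10 uM forskolin, then exposed 48 h to chemical (0.1% DMSO final). 17alpha-hydroxyprogesterone in medium quantified by HPLC-MS/MS; bidirectional fit versus DMSO, with MTT viability measured in the same wells.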

[4] = CEETOX_H295R_CORTIC: CeeTox H295R High-throughput Steroidogenesis Assay for Corticosterone (CORTIC) (AID 2283437);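 further: corticosterone secreted into medium quantified by mass spectrometry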;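 on AC50: human H295R adrenal cells prestimulated with forskolin before chemical exposure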
Method in brief: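 H295R adrenal cells prestimulated 48 hours with 10 uM forskolin, then exposed 48 hours to chemical in 0.1% DMSO. Corticosterone in medium measured by HPLC-MS/MS after MTBE extraction; MTT viability in the same wells; bidirectional fit versus DMSO.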

[5] = CEETOX_H295R_DOC: CeeTox H295R High-throughput Steroidogenesis Assay for DOC (AID 2283439)
Method in brief: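 H295R cells prestimulated 48 h with 10 uM forskolin, then exposed 48 h to test chemical (0.1% DMSO final). Medium 11-deoxycorticosterone measured by HPLC-MS/MS after MTBE extraction; bidirectional fit vs DMSO, viability checked by MTT in same wells.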

[6] = CEETOX_H295R_ESTRADIOL: CeeTox H295R High-throughput Steroidogenesis Assay for Estradiol (AID 2283440);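 further: estradiol secreted into medium quantified by LC-MS/MS after dansyl derivatisation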
Method in brief: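 Readout is estradiol in conditioned medium, quantified by reverse-phase HPLC-MS/MS against a 7-point standard curve. Cells: H295R, forskolin-stimulated, then dosed 48 h in 0.1% DMSO; activity fitted in both directions relative to DMSO.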

[7] = CEETOX_H295R_ESTRONE: CeeTox H295R High-throughput Steroidogenesis Assay for Estrone (AID 2283441);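 further: estrone secreted into medium measured by LC-MS/MS after dansyl derivatization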
Method in brief: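 H295R cells prestimulated 48 h with 10 uM forskolin, then exposed 48 h to chemicals in 0.1% DMSO final; estrone in medium extracted with MTBE, dansyl-derivatized, quantified by HPLC-MS/MS; bidirectional fitting versus DMSO, viability by MTT.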

[8] = CEETOX_H295R_PROG: CeeTox H295R High-throughput Steroidogenesis Assay for Progesterone (PROG) (AID 2283442);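 on AC50: human H295R adrenal cells primed with 10 µM forskolin before dosing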
Method in brief: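 Measured analyte is progesterone secreted by H295R cells at 48 h of chemical treatment, following 10 uM forskolin priming. Quantitation used HPLC-MS/MS against a 7-point standard curve; cytotoxicity was checked by MTT absorbance.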

[9] = CEETOX_H295R_ANDR: CeeTox H295R High-throughput Steroidogenesis Assay for Androstenedione (ANDR) (AID 2283436)
Method in brief: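 H295R cells, following OECD 456 with minor changes, exposed to chemicals for 48 h. Androstenedione in the medium was quantified by HPLC-MS/MS after MTBE extraction. Fitting was bidirectional versus DMSO; chemicals were diluted until MTT viability was ≥70%.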

[10] = CEETOX_H295R_TESTO: CeeTox H295R High-throughput Steroidogenesis Assay for Testosterone (TESTO) (AID 2283457);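 on AC50: cells exposed to chemicals for 48 h before medium collection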
Method in brief: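 Steroidogenesis in H295R cells following OECD 456 with minor changes; 48 h exposure. Medium testosterone by HPLC-MS/MS, DMSO as baseline, with MTT viability run in parallel.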

Measured: AC50

CN(C)c1ccc(C(=N)c2ccc(N(C)C)cc2)cc1
active: [2] 3.27 µM
not listed: [9] | [10]
inactive: all other assays above

CCCCCCCCCCCCCOP(=O)(O)O
not listed: [9] | [10]
inactive: all other assays above

C#CC1(O)CC[C@H]2[C@@H]3CCC4=CCCC[C@@H]4[C@H]3CC[C@@]21C (stereo partly drawn)
inactive: [2] | [4] | [8]
active: [1] 7.32 µM | [3] 7.02 µM | [5] 2.03 µM

Oc1ccc(Cl)cc1Cc1cc(Cl)ccc1O
active: [1] 6.93 µM
inactive: all other assays above

COC(=O)c1c(C)cc(O)c(C)c1O
active: [3] 26.3 µM | [8] 59.5 µM
inactive: [2] | [6] | [7]

CCCCNc1ccc(NCCCC)c2c1C(=O)c1ccccc1C2=O
active: [3] 0.164 µM | [8] 0.208 µM
inactive: all other assays above

O=C(Nc1ccccc1SSc1ccccc1NC(=O)c1ccccc1)c1ccccc1
not listed: [9] | [10]
inactive: all other assays above

O=C(C=Cc1ccccc1)OCc1ccccc1
active: [2] 50 µM | [3] 50 µM | [4] 36.2 µM | [8] 14.6 µM
inactive: [1] | [5] | [6] | [7]

COCc1c(C(C)C)nc(C(C)C)c(/C=C/[C@@H](O)C[C@@H](O)CC(=O)O)c1-c1ccc(F)cc1
active: [1] 0.0173 µM | [2] 0.00141 µM | [3] 0.0173 µM | [9] 0.0224 µM | [4] 0.0139 µM | [5] 0.0107 µM | [8] 0.0067 µM | [10] 0.0187 µM
inactive: [6] | [7]
